From PubChem BioAssay
USP2a inh: inhibitors of human ubiquitin-specific protease USP2a; Potency, µM (series often up to 38.3 µM), without a hit: at the top dose activity change, negative = inhibition, most hits filed as inhibitors; USP2 core, Ub-CHOP2 coupled fluorogenic reporter, 485/531; O75604; actives 0.01% (n = 330,000);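 also: plate controls were DMSO wells for no effect and full inhibition by NEM control for full effect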
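Cell-free coupled assay: 10nM USP2 core preincubated 30min RT with compound in Tris-HCl pH 8.0/CaCl2/CHAPS buffer, then 25nM Ub-CHOP2 and 25nM reporter substrate; fluorescence (Ex 485/Em 531) read after 60min RT, normalized to NEM inhibition, concentration-response curves fitted.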
ClpP mod: qHTS Assay for Activators of ClpP; actives 1.9% (n = 340,000); purified B. subtilis ClpP, FRET peptide cleavage, 20 min; ATP-dependent Clp protease proteolytic subunit (Bacillus subtilis (strain 168)), P80244; Potency, µM (series often up to 57.5 µM), for inactives: at the highest dose activity change, negative = active; active = well fitted falling curve with a large enough effect; inconclusive = small, poorly fitted or top-dose-only effect; inactive = no such curve, though single readings can be large or run the other way; also: the source files actives as falling curves though it sought activators and does not explain the sign; nearly all actives have a fitted effect of over 65% in size
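FRET quenching reversal measured ClpP activation: 10 microg/mL B. subtilis ClpP at pH 8 with the FRET-FV decapeptide, read at 430 nm after 320 nm excitation. The 20-min minus 0-min signal was scaled between DMSO/no-enzyme wells and ADEP (5.8 microM final).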
GALK inh: galactokinase (human) inhibition | P51570 | Purified GALK, Kinase-Glo residual ATP luminescence | Potency, µM (doses to about 57.5 µM), inactives show top-dose activity change, negative = inhibition, actives largely listed as inhibitors | actives 0.007% (n = 270,000) | AID 1868; also: % is scaled to controls: 0 for no effect and ±100 for the full control effect
Target sequence (P51570 whole entry, looked up): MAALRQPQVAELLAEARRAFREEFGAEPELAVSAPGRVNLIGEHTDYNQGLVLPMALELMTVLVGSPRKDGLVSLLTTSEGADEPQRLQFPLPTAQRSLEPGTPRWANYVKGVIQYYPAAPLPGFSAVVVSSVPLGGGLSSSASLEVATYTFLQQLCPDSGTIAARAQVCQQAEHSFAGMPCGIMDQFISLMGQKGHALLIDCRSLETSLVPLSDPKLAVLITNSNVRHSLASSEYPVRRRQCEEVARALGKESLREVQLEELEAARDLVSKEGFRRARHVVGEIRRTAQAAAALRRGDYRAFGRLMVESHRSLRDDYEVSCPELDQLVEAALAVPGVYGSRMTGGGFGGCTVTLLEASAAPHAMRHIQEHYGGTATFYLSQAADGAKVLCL
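Luminescence from leftover ATP (Ultra-Glo luciferase/luciferin) served as read-out after a 1 h room-temperature reaction of 5 nM GALK with 35 uM ATP and 100 uM galactose.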
Eya2 inh: Eya2 (human) phosphatase inhibition; recombinant Eya2, OMFP fluorescence dephosphorylation (OMFP is methylfluorescein phosphate); Potency, µM (titrated, usually from 76.9 µM), for inactives: at the top dose activity, negative = inhibition, hits mostly inhibitors; actives 0.006% (n = 330,000); also: % is scaled to controls: 0 for no effect and ±100 for the full control effect
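Eya2 protein (added as 0.2 uM solution) was preincubated with compound for 10 min at ambient temperature in 50 mM HEPES pH 7.5, 50 mM NaCl, 5 uM MgCl2, 0.05% BSA, 1 mM DTT. OMFP (added at 50 uM) then reacted 10 min; fluorescence read at 485/525 nm.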
* marks the source's active call; other numbers are inactive results; ? = inconclusive; · = no result shown; ! = not confirmed by another sample. The full list was thinned out, with hits kept by preference. Unless noted, calls follow the shape of the dose curve; as a rule, active = well fitted inhibition curve with a large enough effect; inconclusive = small, poorly fitted or top-dose-only effect, or effect the other way; inactive = flat fitted curve, though single readings scatter. Potency is read from the fitted curve at half-maximal effect.

SMILES	USP2a inh	ClpP mod	GALK inh	Eya2 inh
COc1ccc(-c2ccnc3nc(-n4cccc4)nn23)cc1	3%	28µM*	1%	-3%
COc1nc(-c2ccccc2)ccc1-c1noc(COc2ccccc2)n1	·	10µM*	4%	·
Cc1ccc(NC(=O)CCNC(=O)c2ccccc2Cl)cc1S(=O)(=O)N1CCCCCC1	-1%	-1%	·	8%
CCOC(=O)[C@@H]1[C@H]2COc3cc(OC)ccc3[C@@H]2N2C(=O)N(c3cccc(Cl)c3)C(=O)[C@@]12C	-1%	-1%	·	2%
O=C(O)c1ccc(NC(=O)c2cccc(C(=O)Nc3ccc(C(=O)O)cc3)n2)cc1	3%	1%	-1%	0%
CC(C)C(NC(=O)c1c(F)cccc1F)C(=O)NCC(c1ccccc1)N(C)C (stereo not given)	3%	0%	5%	9%
CN(C)CCCNC(=O)/C=C/c1ccc2c(c1)OCO2	2%	16µM*	4%	2%
CC(=O)N(Cc1cccnc1)c1cccc(-c2nc3ccccc3s2)c1	-3%	14µM*	5%	1%
O=C(Oc1ccc(OC(=O)N2CCCCC2)cc1)N1CCCCC1	0%	·	-3%	3%
CCc1cc2c(CN3CCN(C)CC3)cc(=O)oc2cc1O	1%	?	-4%	15%
CC1CCN(C(=O)CCNS(=O)(=O)c2ccc(Cl)cc2)CC1	6%	·	-1%	-4%
Cc1ccc(OCC(=O)N(Cc2ccc(N(C)C)cc2)C2CCS(=O)(=O)C2)cc1 (stereo not given)	0%	0%	1%	-4%
COc1cc(/C=N/N2CCN(c3ccccc3OC)CC2)ccc1OC(C)=O	-1%	28µM*	1%	7%
Cc1cccc(NC(=O)c2cc(-c3ccco3)nc3ccccc23)n1	0%	22µM*	1%	-10%
Cc1ccc(C(C)C)cc1OCC(=O)NNC(=O)Nc1ccccc1	1%	·	·	8%
Cc1cc(-c2ccc(C)c(S(=O)(=O)NCCCN3CCN(c4ccccc4F)CC3)c2)on1	2%	1%	-9%	-2%
COC(=O)C1=CN(C(C)C)C=C(C(=O)OC)C1c1cc2c(cc1Br)OCO2	-1%	32µM*	1%	5%
COc1ccccc1Oc1coc2c(CN(C)C)c(O)ccc2c1=O	0%	28µM*	1%	15%
COc1ccc(/C=C2\SC(=O)N(CC(=O)Nc3ccccc3O)C2=O)cc1OC	4%	56%	-3%	-7%
Cc1cc(-c2nn(C)c(=O)c3ccccc23)cc(C)c1O	0%	1%	·	-4%
COc1ccc(-c2cc(-c3ccccc3)c(C#N)c(SCC(O)CS(=O)(=O)Cc3ccccc3)n2)cc1 (stereo not given)	·	4%	·	·
O=C(COc1ccc(-n2cnnn2)cc1)Nc1cc(Cl)cc(Cl)c1	0%	-5%	·	17%
Cc1ccc(C2=NS(=O)(=O)N(C)C(C(=O)N3CCCCC3)=C2)cc1	0%	-8%	·	-8%
COc1ccc2oc(C(=O)OCC(=O)N(CCC#N)c3ccccc3)c(C)c2c1	-1%	32µM*	2%	-1%
COc1ccc(NC2CCN(C3CC(=O)N(c4ccc(F)c(Cl)c4)C3=O)CC2)cc1 (stereo not given)	0%	2.8µM*	-3%	-25%
SMILES	USP2a inh	ClpP mod	GALK inh	Eya2 inh
O=C(c1cc2c(ccc3ccccc32)oc1=O)N1CCN(CCO)CC1	-1%	4%	-2%	-4%
Cc1ccc(-c2[nH]c(-c3ccccc3)nc2SCC(=O)NCC2CCCO2)cc1 (stereo not given)	-1%	28µM*!	·	1%
O=C(COc1ccc2c3c(c(=O)oc2c1)CCC3)NCC(O)c1ccccc1 (stereo not given)	0%	?	1%	-15%
COC(=O)c1ccc(NC(=O)CN(C2CCCCC2)S(C)(=O)=O)cc1	-2%	0.71µM*	-1%	4%
COc1ccc(CC(=O)N2CCN(c3ccccn3)CC2)cc1OC	1%	22µM*	-2%	-6%
CC(C)(C)n1nnnc1C(c1cc2cc3c(cc2[nH]c1=O)OCO3)N1CCN(c2ccccc2)CC1 (stereo not given)	0%	22µM*	-1%	-1%
Nc1ccccc1C(=O)NCc1ccc(Cl)cc1	-1%	7.1µM*	·	9%
COC(=O)C1(C)CN(S(=O)(=O)c2ccc(C)cc2)c2cc(OC)ccc2C1=O (stereo not given)	-1%	13µM*	1%	-6%
NC(=O)COC(=O)c1cc(Cl)cc(Cl)c1N	3%	·	-1%	9%
